Source: PubChem BioAssay (EPA / NIEHS)
The source made the active and inactive calls. Rule for the calls: active = hit-call score of the fitted dose curve at least 0.9, where 1 is the maximum; inactive = score below 0.9.

What was measured:
[1] = ATG_CRE_CIS: Attagene CIS-FACTORIAL HepG2 Assay for human cAMP Responsive Element (CRE) binding protein 3 (AID 2282926); conditions: HepG2 CRE cis-reporter, Attagene multiplexed mRNA; actives raise or lower the signal
Procedure, shortened: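 Human liver HepG2, transient MRTU transfection, 24 h compound exposure. Total RNA → oligo(dT) RT → PCR → 6-FAM primer extension → HpaI cut → CE. Activity called both directions vs DMSO.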

[2] = biological target: CCAAT/enhancer-binding protein beta (Homo sapiens) (UniProt P17676); assay: ATG_C_EBP_CIS: Attagene CIS-FACTORIAL HepG2 Assay for human CCAAT/Enhancer Binding Protein (C/EBP) beta (AID 2282927); conditions: HepG2 Attagene cis-factorial transcription factor reporter; actives raise or lower the signal
Procedure, shortened: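 HepG2 transiently transfected with multiplexed reporter units under cis-regulatory promoters reporting endogenous C/EBPb activity. After 24 h exposure, reporter mRNA assayed by RT-PCR, fluorescent labelling, HpaI digestion and capillary electrophoresis; bidirectional fitting versus DMSO.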

[3] = ATG_DR4_LXR_CIS: Attagene CIS-FACTORIAL HepG2 Assay for human Liver X Receptor (LXR), DR4 submotif (AID 2282929); conditions: HepG2 Attagene DR4 cis-reporter, mRNA transcription; actives raise or lower the signal
Procedure, shortened: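 Endogenous factor activity at a DR4 cis-element is read as reporter mRNA in transiently transfected HepG2 cells. Exposure lasts 24 h; transcripts are amplified, fluorescently labelled and sized by capillary electrophoresis, with DMSO as baseline.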

[4] = biological target: Aryl hydrocarbon receptor (Homo sapiens) (UniProt P35869); assay: ATG_Ahr_CIS: Attagene CIS-FACTORIAL HepG2 Assay for human Aryl Hydrocarbon Receptor (Ahr) (AID 2282930); conditions: HepG2 AhR cis-factorial reporter transcription; actives raise or lower the signal
Procedure, shortened: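 HepG2 cells transiently transfected with cis-element-driven multiplexed reporter units; endogenous AhR activity read as reporter mRNA 24 h after dosing, via RT-PCR, 6-FAM labelling, HpaI digestion and capillary electrophoresis. Bidirectional fit relative to DMSO.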

[5] = ATG_AP_1_CIS: Attagene CIS-FACTORIAL HepG2 Assay for human Activator Protein 1 (AP-1) (AID 2282931); conditions: HepG2 Attagene cis-factorial AP-1 reporter mRNA; actives raise or lower the signal
Procedure, shortened: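 Fluorescence of labelled PCR fragments separated by capillary electrophoresis gives reporter mRNA levels. HepG2 with transfected cis-regulated reporter units, 24 h exposure; DMSO serves as baseline for bidirectional curve fits.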

[6] = ATG_AP_2_CIS: Attagene CIS-FACTORIAL HepG2 Assay for human Activator Protein 2 (AP-2) (AID 2282932); conditions: HepG2 AP-2 cis-reporter, Attagene transcription factor profiling; actives raise or lower the signal
Procedure, shortened: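 Multiplexed mRNA reporter assay in HepG2: cis-regulated units report endogenous factor activity after 24 h treatment. Fluorescence from capillary electrophoresis of RT-PCR products gives the signal, with DMSO as baseline.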

[7] = ATG_BRE_CIS: Attagene CIS-FACTORIAL HepG2 Assay for human Bone Morphogenetic Protein (BMP) Response Element (BRE) (AID 2282933); conditions: HepG2 BMP response element reporter, Attagene transcription factor profiling; actives raise or lower the signal
Procedure, shortened: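 HepG2 cells transiently transfected with CIS reporter units (endogenous TF activity, BMP response element), dosed 24 h. Reporter mRNA quantified by RT-PCR, fluorescent labelling and capillary electrophoresis; bidirectional fit vs DMSO baseline.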

[8] = biological target: Transcription factor E2F1 (Homo sapiens) (UniProt Q01094); assay: ATG_E2F_CIS: Attagene CIS-FACTORIAL HepG2 Assay for human E2F Transcription Factor 1 (AID 2282935); conditions: HepG2 Attagene cis-reporter, E2F reporter RNA transcripts; actives raise or lower the signal
Procedure, shortened: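 Measures reporter transcript levels via RT-PCR with capillary electrophoresis detection in HepG2 cells harboring cis-regulated reporter units; 24 h post-dose; bidirectional curve fitting with DMSO as baseline.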

[9] = ATG_E_Box_CIS: Attagene CIS-FACTORIAL HepG2 Assay for human Enhancer Box (E-box) (AID 2282936); conditions: HepG2 E-box cis-reporter transcription, actives raise or lower the signal
Procedure, shortened: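 First, HepG2 cells receive multiple cis-regulated reporter constructs by transient transfection. Next, chemicals are applied for 24 h. Finally, reporter mRNA is quantified via RT-PCR and capillary electrophoresis, with DMSO as baseline.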

[10] = ATG_M_61_CIS: Attagene CIS-FACTORIAL HepG2 Assay for M61 Transcription Factor (Internal Marker) (AID 2282937); conditions: HepG2 Attagene CIS-FACTORIAL M61 internal marker reporter; actives raise or lower the signal
Procedure, shortened: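 This endpoint serves as an internal background control within a multiplexed HepG2 cis-reporter panel. Cells are exposed for 24 h; reporter mRNA is amplified, fluorescently labelled and sized by capillary electrophoresis, with DMSO as negative control.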

[11] = ATG_EGR_CIS: Attagene CIS-FACTORIAL HepG2 Assay for human Early Growth Response 1 (EGR1) (AID 2282938); conditions: HepG2 Attagene CIS-FACTORIAL EGR reporter mRNA; actives raise or lower the signal
Procedure, shortened: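 HepG2, transient MRTU transfection (cis promoters), 24 h compound. RNA → RT (oligo-dT) → PCR → 6-FAM labelling → HpaI cut → CE fluorescence. Bidirectional fit, DMSO baseline.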

[12] = ATG_M_19_CIS: Attagene CIS-FACTORIAL HepG2 Assay for M19 Transcription Factor (Internal Marker) (AID 2282939); conditions: HepG2 Attagene CIS-FACTORIAL M19 internal marker reporter; actives raise or lower the signal
Procedure, shortened: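 HepG2 cells transiently transfected with cis-regulated multiplexed reporter units, dosed 24 h. Reporter mRNA quantified by RT-PCR and capillary electrophoresis; internal background marker fitted bidirectionally versus DMSO.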

[13] = ATG_ERE_CIS: Attagene CIS-FACTORIAL HepG2 Assay for Estrogen Response Element (ERE) (AID 2282940); conditions: HepG2 ERE cis-reporter, Attagene RNA transcript; actives raise or lower the signal
Procedure, shortened: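 HepG2 cells transiently transfected with multiplexed cis-element reporter units, measuring endogenous transcription factor activity; ERE reporter mRNA quantified after 24 h exposure by RT-PCR, fluorescent labelling, HpaI digestion and capillary electrophoresis. Bidirectional change versus DMSO.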

[14] = ATG_Ets_CIS: Attagene CIS-FACTORIAL HepG2 Assay for human Erythroblast Transformation Specific (ETS) (AID 2282941); conditions: HepG2 ETS cis-reporter transcription, actives raise or lower the signal
Procedure, shortened: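 HepG2 cells transiently transfected with cis-promoter reporter transcription units were dosed for 24 h; reporter mRNA was measured by RT-PCR, 6-FAM primer extension, HpaI digestion and capillary electrophoresis, with bidirectional fitting against DMSO baseline.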

[15] = biological target: Hepatocyte nuclear factor 3-beta (Homo sapiens) (UniProt Q9Y261); assay: ATG_FoxA2_CIS: Attagene CIS-FACTORIAL HepG2 Assay for human Forkhead box A2 (FOXA2) (AID 2282942); conditions: HepG2 cis-reporter transcription factor activity, 24 h; actives raise or lower the signal
Procedure, shortened: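 Cells: HepG2, transient multiplex reporter transfection. Exposure 24 h. Detection: reporter-specific RT-PCR, fluorescent labelling, restriction digest, capillary electrophoresis. Analysis: bidirectional curve fit, DMSO as negative control.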

[16] = ATG_FoxO_CIS: Attagene CIS-FACTORIAL HepG2 Assay for human Forkhead box O (FoxO) (AID 2282943); conditions: HepG2 Attagene cis-reporter, FoxO element, mRNA; actives raise or lower the signal
Procedure, shortened: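 HepG2 cells transiently transfected with cis-element-driven reporter units report endogenous FoxO activity. After 24 h chemical exposure, reporter mRNA quantified by RT-PCR, fluorescent labeling, HpaI digestion and capillary electrophoresis; bidirectional fit versus DMSO.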

[17] = ATG_GATA_CIS: Attagene CIS-FACTORIAL HepG2 Assay for human GATA Binding Protein (AID 2282944); conditions: HepG2 GATA cis-element reporter, Attagene multiplex mRNA; actives raise or lower the signal
Procedure, shortened: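 HepG2 cells transiently transfected with multiplexed cis-element reporter units measure endogenous GATA activity; after 24 h compound exposure, reporter mRNA quantified by RT-PCR and capillary electrophoresis. Changes fitted in both directions vs DMSO.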

[18] = ATG_CMV_CIS: Attagene CIS-FACTORIAL HepG2 Assay for human CMV (Internal Marker) (AID 2282928); conditions: HepG2 CMV promoter reporter, transcription factor profiling; actives raise or lower the signal;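 note: endpoint acts as a background internal control marker rather than a target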
Procedure, shortened: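 HepG2 cells transiently transfected with multiple cis-regulated reporter units; 24 h compound exposure. Reporter mRNA quantified by RT-PCR, 6-FAM primer-extension labeling, HpaI digestion and capillary electrophoresis; bidirectional fitting against DMSO baseline.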

[19] = biological target: Retinoic acid receptor alpha (Homo sapiens) (UniProt P10276); assay: ATG_DR5_RAR_CIS: Attagene CIS-FACTORIAL HepG2 Assay for human Retinoic Acid Receptor Alpha (RARE), DR5 submotif (AID 2282934); conditions: HepG2 Attagene cis-factorial RARE DR5 reporter, mRNA; actives raise or lower the signal
Procedure, shortened: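 HepG2 cells transiently transfected with multiplexed reporter units; DR5 cis-element drives reporter through endogenous transcription factors. After 24 h dosing, reporter mRNA quantified by RT-PCR, fluorescent labeling, HpaI digestion and capillary electrophoresis; bidirectional fitting versus DMSO.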

Measured: AC50

Chain of CCAAT/enhancer-binding protein beta (Homo sapiens) (P17676 whole entry, looked up): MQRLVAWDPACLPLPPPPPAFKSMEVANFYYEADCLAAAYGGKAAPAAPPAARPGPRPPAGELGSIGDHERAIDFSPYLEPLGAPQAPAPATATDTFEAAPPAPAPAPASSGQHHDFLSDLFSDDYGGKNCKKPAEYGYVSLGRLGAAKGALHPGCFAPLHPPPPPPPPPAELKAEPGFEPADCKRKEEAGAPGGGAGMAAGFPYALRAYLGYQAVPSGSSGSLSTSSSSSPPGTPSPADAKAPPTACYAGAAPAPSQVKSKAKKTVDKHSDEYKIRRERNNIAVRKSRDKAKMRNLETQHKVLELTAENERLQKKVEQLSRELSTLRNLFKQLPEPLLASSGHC
Chain of Aryl hydrocarbon receptor (Homo sapiens) (P35869 whole entry, looked up): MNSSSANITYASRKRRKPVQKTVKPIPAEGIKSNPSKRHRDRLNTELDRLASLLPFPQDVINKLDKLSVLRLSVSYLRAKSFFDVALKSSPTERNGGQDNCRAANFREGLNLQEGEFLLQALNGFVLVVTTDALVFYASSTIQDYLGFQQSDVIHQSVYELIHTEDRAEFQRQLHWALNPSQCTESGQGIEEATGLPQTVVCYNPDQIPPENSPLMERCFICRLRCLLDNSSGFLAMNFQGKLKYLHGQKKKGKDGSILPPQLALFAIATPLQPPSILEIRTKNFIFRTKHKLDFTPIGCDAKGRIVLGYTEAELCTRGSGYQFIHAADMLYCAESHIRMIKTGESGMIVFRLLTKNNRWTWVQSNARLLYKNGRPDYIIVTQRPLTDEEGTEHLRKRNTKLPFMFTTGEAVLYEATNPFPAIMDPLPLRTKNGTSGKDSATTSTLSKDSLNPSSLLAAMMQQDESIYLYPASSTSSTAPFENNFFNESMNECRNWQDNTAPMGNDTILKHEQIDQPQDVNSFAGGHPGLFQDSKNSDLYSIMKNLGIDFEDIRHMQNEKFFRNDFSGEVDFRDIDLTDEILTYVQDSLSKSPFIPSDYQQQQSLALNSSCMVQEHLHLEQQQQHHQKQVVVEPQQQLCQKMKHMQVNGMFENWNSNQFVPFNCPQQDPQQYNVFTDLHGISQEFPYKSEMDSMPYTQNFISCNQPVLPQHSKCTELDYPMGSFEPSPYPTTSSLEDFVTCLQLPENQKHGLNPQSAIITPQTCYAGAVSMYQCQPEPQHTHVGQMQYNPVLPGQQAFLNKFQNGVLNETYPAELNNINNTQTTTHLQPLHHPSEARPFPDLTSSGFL
Chain of Transcription factor E2F1 (Homo sapiens) (Q01094 whole entry, looked up): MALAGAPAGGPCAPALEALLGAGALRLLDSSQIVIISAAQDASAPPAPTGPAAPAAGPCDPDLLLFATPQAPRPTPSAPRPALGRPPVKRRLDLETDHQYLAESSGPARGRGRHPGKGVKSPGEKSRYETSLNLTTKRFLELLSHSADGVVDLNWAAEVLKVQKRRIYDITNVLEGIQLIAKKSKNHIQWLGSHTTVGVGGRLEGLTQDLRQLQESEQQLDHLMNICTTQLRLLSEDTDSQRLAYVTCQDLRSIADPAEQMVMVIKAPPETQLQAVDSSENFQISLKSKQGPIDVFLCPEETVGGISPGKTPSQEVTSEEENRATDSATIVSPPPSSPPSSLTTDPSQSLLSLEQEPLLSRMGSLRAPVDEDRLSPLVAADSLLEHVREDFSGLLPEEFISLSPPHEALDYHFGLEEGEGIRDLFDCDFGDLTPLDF
Chain of Hepatocyte nuclear factor 3-beta (Homo sapiens) (Q9Y261 whole entry, looked up): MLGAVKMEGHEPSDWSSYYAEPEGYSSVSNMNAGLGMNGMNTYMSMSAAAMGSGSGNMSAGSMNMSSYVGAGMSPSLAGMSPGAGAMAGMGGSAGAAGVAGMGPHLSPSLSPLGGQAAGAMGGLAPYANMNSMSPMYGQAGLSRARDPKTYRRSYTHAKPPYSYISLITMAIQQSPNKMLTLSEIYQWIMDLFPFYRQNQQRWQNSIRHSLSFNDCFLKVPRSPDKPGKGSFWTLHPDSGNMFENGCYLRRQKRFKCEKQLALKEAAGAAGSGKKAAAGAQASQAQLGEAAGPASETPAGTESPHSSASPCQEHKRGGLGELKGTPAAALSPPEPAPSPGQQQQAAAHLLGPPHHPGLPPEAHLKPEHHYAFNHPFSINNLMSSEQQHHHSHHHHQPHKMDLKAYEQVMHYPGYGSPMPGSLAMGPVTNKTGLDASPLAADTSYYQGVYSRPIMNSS
Chain of Retinoic acid receptor alpha (Homo sapiens) (P10276 whole entry, looked up): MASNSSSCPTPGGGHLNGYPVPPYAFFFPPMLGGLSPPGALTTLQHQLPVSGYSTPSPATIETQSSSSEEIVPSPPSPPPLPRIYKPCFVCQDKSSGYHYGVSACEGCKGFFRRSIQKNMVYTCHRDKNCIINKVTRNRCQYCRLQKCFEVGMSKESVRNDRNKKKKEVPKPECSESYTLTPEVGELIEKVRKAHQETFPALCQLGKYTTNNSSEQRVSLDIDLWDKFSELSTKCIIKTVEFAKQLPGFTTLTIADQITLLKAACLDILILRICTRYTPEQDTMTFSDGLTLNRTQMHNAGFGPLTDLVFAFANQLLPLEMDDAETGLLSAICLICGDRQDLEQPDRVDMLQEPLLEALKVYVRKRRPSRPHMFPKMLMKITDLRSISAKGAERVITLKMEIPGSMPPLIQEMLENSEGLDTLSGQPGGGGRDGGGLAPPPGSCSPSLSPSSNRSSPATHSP

O=C1CCCCCCCCCCCC(=O)OCCO1
not listed: [18] | [19]
inactive: all other assays above

CCCCCCCCCCCCCC(=O)OCC
not listed: [3] | [4] | [7] | [14] | [19]
inactive: all other assays above

CCOCC(C)O (stereo unspecified)
not listed: [5] | [18] | [19]
inactive: all other assays above

[Cu+]
active: [4] 15 µM
not listed: [2]
inactive: all other assays above

CCCCCCCCSCc1cc(C)c(O)c(CSCCCCCCCC)c1
not listed: [3] | [4] | [19]
inactive: all other assays above

CCC(=O)OC/C=C(\C)CCC=C(C)C
not listed: [18] | [19]
inactive: all other assays above

O=C(OCc1ccccc1)c1ccccc1O
active: [3] 55.1 µM | [4] 61.9 µM | [5] 111 µM | [7] 133 µM | [13] 76.3 µM
not listed: [18] | [19]
inactive: all other assays above

CC1=CC(O)CC(C)(C)C1 (stereo unspecified)
active: [4] 44.9 µM
not listed: [2] | [7] | [8]
inactive: all other assays above
